According to ChEMBL document CHEMBL1157539, “Thousands of chemical starting points for antimalarial lead identification” (Nature, 2010):

Tests used:
Assay type in all cases: functional
Plasmodium falciparum [1] = assay: GSK_TCMDC: Inhibition of Plasmodium falciparum 3D7 in whole red blood cells, using parasite LDH activity as an index of growth. Test compounds present at 2uM
Plasmodium falciparum [2] = assay: GSK_TCMDC: Inhibition of Plasmodium falciparum Dd2 in whole red blood cells, using parasite LDH activity as an index of growth. Test compounds present at 2uM
HepG2 = assay: GSK_TCMDC: Percent inhibition of human HepG2 cell line. Test compounds present at 10uM.

Compound | Inhibition (Plasmodium falciparum [1]) [%] | Inhibition (Plasmodium falciparum [2]) [%] | Inhibition (HepG2) [%]
CC(=O)Nc1nc(C(=O)Nc2cccc(-c3ccc(-c4nc5cccc(C)c5[nH]4)s3)c2)cs1 | 100 | 67 | 14
CCC(CC)OC(=O)C(C)c1cccc(C(=O)c2ccccc2)c1 (stereo unspecified) | 93 | 0 | 0
COc1cc2c(cc1OC)C(C(=O)Nc1cc(OC)c(OC)c(OC)c1)C(c1ccc(SC)cc1)N(C)C2=O (stereo unspecified) | 97 | 64 | 14
CCOc1cc(C)c(C2CCN(CCCCNC(=O)c3ccc(NC(=O)c4ccc(Cl)cc4)cc3)CC2)cc1C | 100 | 87 | 10
Cn1c(Nc2nnc(C3CC3)s2)nc2cc(Nc3ccnc(Nc4cccc(CS(C)(=O)=O)c4)n3)ccc21 | 97 | 83 | 0
CCC(CC(C)C(=O)O)=C(c1ccccc1)c1ccccc1 (stereo unspecified) | 98 | 1 | 12
COc1cccc(CCNc2nc(NCc3ccccc3)c3cc(OC)c(OC)cc3n2)c1 | 100 | 99 | 20
COc1ccc(-n2nc(C(=O)NCc3ccccc3OC)c3ccccc3c2=O)cc1 | 100 | 94 | 2
COc1cccc(C2CCN(CCCCNC(=O)c3ccc(NC(=O)c4ccc(Cl)cc4)cc3)CC2)c1 | 99 | 40 | 18
CCCN(CCC)c1nn2c(=O)c(C(=O)N3CCN(Cc4ccccc4)CC3)cnc2s1 | 84 | 89 | 0
CCOC(=O)c1c(NC(=O)c2ccccc2)sc2c(O)c(CNC3CCCCC3)ccc12 | 99 | 98 | 6
COc1cc(Cc2cnc(N)nc2N)cc(OCCNC(=O)OCc2ccccc2)c1OC | 93 | 0 | 6
CC1CCCC(C)N1C[C@@H](O)CNS(=O)(=O)c1cccc(C(F)(F)F)c1.Cl (stereo partly specified) | 99 | 2 | 4
O=C(/C=C/c1ccc(Cl)c(Cl)c1)NCCCCCN1CCCN(C(=O)Nc2cc(Cl)cc(Cl)c2)CC1 | 96 | 4 | 53
O=C(/C=C/c1ccc(Cl)cc1)NCCCCCN1CCCN(C(=O)Nc2cccc(Cl)c2)CC1 | 85 | 10 | 19
Cc1ccc(Nc2nnc(SCC(=O)Nc3ccc(CN4CCCC4)cc3)s2)cc1 | 91 | 0 | 4
COc1ccccc1CCNc1nc(C)cc(N[C@@H](CC(C)C)C(=O)NCc2cccc(F)c2)n1.O=C(O)C(F)(F)F | 94 | 79 | 20
CC(C)(C)c1ccc(NC(=O)Nc2ccc(Cn3ncc(N4CCCNCC4)c(Cl)c3=O)cc2)cc1.O=C(O)C(F)(F)F | 95 | 33 | 0
CCOC(=O)c1cnc2c(OC)cc(OC)c(Cl)c2c1Nc1cccc(C)c1C | 100 | 99 | 5
CCCCCCCCN1CCCN(C(=O)c2cccc(NC(=O)Nc3ccc4ccccc4c3)c2)CC1.O=C(O)C(F)(F)F | 97 | 39 | 39
O=C(O)C(F)(F)F.c1cc(-c2ccc(CNCCCN3CCOCC3)cc2)cc(-c2nc3ccccc3[nH]2)c1 | 100 | 0 | 26

Compound | Inhibition (Plasmodium falciparum [1]) [%] | Inhibition (Plasmodium falciparum [2]) [%] | Inhibition (HepG2) [%]
COc1cc(C(=O)N2CCOC(CCN3CCC[C@H]3C(=O)Nc3ccccc3)(c3ccc(Cl)c(Cl)c3)C2)cc(OC)c1OC (stereo partly specified) | 98 | 88 | 3
O=C(NCCCN1CCC(NC(=O)c2ccc(-c3cccnc3)cc2)CC1)c1ccc(Cl)c(Cl)c1.O=C(O)C(F)(F)F | 94 | 23 | 17
O=c1c2ccccc2[nH]c2cc(Cl)ccc12 | 95 | 86 | 24
Cc1ccc2cc(C3NC(=O)c4ccccc4N3)c(Cl)nc2c1 (stereo unspecified) | 91 | 38 | 0
O=C(Nc1nccs1)c1cc(-c2cccnc2)nc2ccc(Br)cc12 | 100 | 79 | 7
CC(C)N1CCN(c2ccc(OCCCCN3CCN(c4cccc(Cl)c4Cl)CC3)c(C(F)(F)F)c2)CC1.Cl | 100 | 28 | 64
O=C(/C=C/c1ccc(Cl)c(Cl)c1)N1CCC(CN2CCC(c3nc4ccccc4n3CCCO)CC2)CC1 | 96 | 0 | 60
CCN1CCN(c2cc(C)c3cc(NC(=O)c4ccc([N+](=O)[O-])c(C)c4)ccc3n2)CC1 | 92 | 39 | 8
O=C(NCc1ccc(Cl)cc1)c1ccc(CN2CCCN(CC3CCCCC3)CC2)cc1.O=C(O)C(F)(F)F | 84 | 5 | 18
COc1ccc(-c2cccc(NC(=O)c3cccc(Cl)c3)c2)cc1CNC(C)C.O=C(O)C(F)(F)F | 100 | 8 | 15
O=C(Nc1ccc(C(=O)OCC2CCCCC2)cc1)N[C@@H](Cc1ccc(O)cc1)C(=O)NC1CCN(Cc2ccc(O)cc2)C1.O=C(O)C(F)(F)F (stereo partly specified) | 91 | 0 | 6
COCCCNC(=O)[C@H]1CNCCN1C(=O)c1ccccc1.O=C(O)C(F)(F)F | 97 | 95 | 53
OC(CNCc1cccc(Oc2ccc(Cl)cc2)c1)c1cccc(C(F)(F)F)c1 (stereo unspecified) | 94 | 78 | 0
CC1CCN(C(=O)CSc2nc(-c3ccc(C(C)C)cc3)no2)CC1 | 98 | 84 | 0
Cc1[nH]c(C)c(-c2csc3ccccc23)c(=O)c1Cl | 97 | 75 | 7
CC1(C)CCC(C)(C)c2c1ccc(C1CCN(CCCCNC(=O)c3ccc(-c4ccc(Cl)cc4)cc3)CC1)c2O | 100 | 72 | 100
O=C(N[C@H]1CCN(CCc2ccc(O[C@H]3CCNC3)cc2)C1)c1ccc(Cl)c(Cl)c1.O=C(O)C(F)(F)F | 96 | 5 | 18
CC(=O)N[C@H](C(=O)Nc1ccc(-c2ccc(-c3nc4cc(C(F)(F)F)ccc4[nH]3)s2)cc1)C(C)C | 88 | 61 | 42
CC(C)c1cc(N)c2cc(NC(=O)COCC(=O)Nc3ccc4nc(C(C)C)cc(N)c4c3)ccc2n1 | 95 | 95 | 0
Cc1cc(=NN=Cc2ccccc2Cl)c2cc(F)ccc2[nH]1 | 100 | 4 | 5
CCCCCCCNCc1c(O)ccc2c(CNCCCCCCC)c(O)ccc12.Cl | 100 | 99 | 29

Compound | Inhibition (Plasmodium falciparum [1]) [%] | Inhibition (Plasmodium falciparum [2]) [%] | Inhibition (HepG2) [%]
OC1CCC(Nc2ccc3ncc(-c4ccc(Cl)cc4)n3n2)CC1 (stereo unspecified) | 97 | 98 | 57
Nc1c2c(nc3ccc(Oc4ccc(Cl)cc4)cc13)CCCC2 | 100 | 65 | 42
CCNc1cc(C(=O)N[C@@H](Cc2ccc(F)c(F)c2)[C@H](O)CNCc2cccc(OC)c2)cc(N2CCCCS2(=O)=O)c1.Cl | 99 | 85 | 4
COc1ccc(N2CCN(c3nc(N)c4cc(OC)c(OC)cc4n3)CC2C)cc1.Cl (stereo unspecified) | 95 | 0 | 8
CCN(CCCN1CCCCC1)c1cc(C)nc(Nc2ccc(C)c(C)c2)n1.O=C(O)C(F)(F)F | 100 | 60 | 30
Nc1c2ccccc2nc2cc(C(F)(F)F)ccc12 | 100 | 49 | 8
O=C(Nc1ccc(-c2nc3ccccc3[nH]2)cc1)c1ccc(N2CCCC2)c([N+](=O)[O-])c1 | 100 | 95 | 43
CC(N)(Cc1ccc(O)cc1)c1nnn[nH]1 (stereo unspecified) | 93 | 2 | 7
Cc1c(C)c2c(c(C)c1O)CC[C@](C)(C(=O)N1CCC(CCN3CCC(c4c[nH]c5ccccc45)CC3)CC1)O2 | 99 | 74 | 31
O=C(NCc1ccc(F)cc1)Nc1cccc(-c2ccc(-c3nc4ccccc4[nH]3)cc2)c1 | 100 | 49 | 45
CCCCCCCCS(=O)(=O)NCCCC1CCN(CCCCCNC(=O)C=Cc2ccc(Cl)c(Cl)c2)CC1 | 91 | 26 | 100
CCCC(C)N(Cc1ccc(C(C)(C)C)cc1)C(=O)c1cccc(OC)c1 (stereo unspecified) | 100 | 89 | 9
C#CCOc1ccccc1CN1CCC(N2CCc3cc(NC(=O)c4cc(C)on4)ccc32)C1 (stereo unspecified) | 95 | 94 | 16
COc1ccc(Nc2ncc3c(-c4cccc(NC(=O)CC(C)C)c4)c[nH]c3n2)cc1OC | 100 | 71 | 37
CCCCCCN(C(=O)OCc1ccccc1)C1CCN(C(=O)OC(C)(C)C)CC1C(=O)OCC (stereo unspecified) | 96 | 96 | 9
CCCCCCNCc1c(O)ccc2c(CNCCCCCC)c(O)ccc12.Cl | 100 | 100 | 22
CC(C)CC1c2[nH]c3ccccc3c2CCN1C(=O)CCc1ccccc1 (stereo unspecified) | 92 | 82 | 0
CN1CCCN(Cc2cccc(-c3cccc(NC(=O)c4cccc(Cl)c4)c3)c2)CC1.O=C(O)C(F)(F)F | 96 | 20 | 17
Cc1ccc(Nc2ccnc3cc(-c4nccs4)ccc23)cc1C(O)c1ccccc1.Cl (stereo unspecified) | 85 | 83 | 23
Cl.N#Cc1ccc2c(c1)CCN(CCC1CCC(NC(=O)c3ccc(-c4ccccc4)s3)CC1)CC2 (stereo unspecified) | 99 | 36 | 6
